Laboratory results from the supplement of paper PMC13380429.

Experiments:
[1] = test system: Vero E6 infected with SARS-CoV-2; experiment: morphology score (similarity to uninfected cells); higher = more like uninfected cells; details: 24 h
[2] = test system: Vero E6 infected with SARS-CoV-2; experiment: SARS-CoV-2 infection rate relative to infected DMSO; higher = more infection, active = 60 or less; details: 24 h

O=C(Nc1ccccc1)Nc1ccc(-c2ccc(C(=O)[C@@H]3CCC[C@@H]3C(=O)O)cc2)cc1 (10 µM)
morphology score [1]: 0.202 | SARS-CoV-2 infection rate [2]: 102% (inactive)

Oc1cc2c(c(Cl)c1O)CCNCC2c1ccccc1 (centres undefined) (10 µM)
morphology score [1]: 0.16 | SARS-CoV-2 infection rate [2]: 97.5% (inactive)

O=S(=O)(O)CCS [mesna] (10 µM)
morphology score [1]: 0.157 | SARS-CoV-2 infection rate [2]: 109% (inactive)

Cc1cc(N2CCOCC2)cc2[nH]c(-c3c(NC[C@@H](O)c4cccc(Cl)c4)cc[nH]c3=O)nc12 (0.833333 µM)
morphology score [1]: 0.0224 | SARS-CoV-2 infection rate [2]: 110% (inactive)

Cc1cc(C)cc(NC(=O)Cc2ccc(OC(C)(C)C(=O)O)cc2)c1 [efaproxiral] (10 µM)
morphology score [1]: -0.103 | SARS-CoV-2 infection rate [2]: 107% (inactive)

CC(=O)OCC(=O)[C@@]12N=C(C)O[C@@H]1C[C@H]1[C@@H]3CCC4=CC(=O)C=C[C@]4(C)[C@H]3[C@@H](O)C[C@@]12C [Deflazacort (Calcort)] (10 µM)
morphology score [1]: 0.0216 | SARS-CoV-2 infection rate [2]: 97.5% (inactive)

C[C@]12CC[C@H]3[C@@H](CC[C@]4(O)C[C@@H](O)CC[C@]34C=O)[C@@]1(O)CC[C@@H]2C1=CC(=O)OC1 [K-strophanthidin] (0.833333 µM)
morphology score [1]: 0.0264 | SARS-CoV-2 infection rate [2]: 92% (inactive)

CN(C(=O)CCCOc1ccc2[nH]c(=O)ccc2c1)C1CCCCC1 [cilostamide] (10 µM)
morphology score [1]: -0.131 | SARS-CoV-2 infection rate [2]: 103% (inactive)

CN(C)C(=O)[C@H](O)[C@H](Cc1ccccc1)NC(=O)c1cc2cc(Cl)ccc2[nH]1 (10 µM)
morphology score [1]: 0.225 | SARS-CoV-2 infection rate [2]: 102% (inactive)

CCN(CC)CCOCCOC(=O)C(CC)(CC)c1ccccc1 [oxelaidin] (10 µM)
morphology score [1]: 0.423 | SARS-CoV-2 infection rate [2]: 73.5% (inactive)

CCOC(=O)c1ccc(-n2cc(Cc3cnc(OCC)nc3)c(=O)nc2SCc2ccc(F)cc2)cc1 (10 µM)
morphology score [1]: 0.18 | SARS-CoV-2 infection rate [2]: 90.5% (inactive)

CCOc1ccc2nc3cc(N)ccc3c(N)c2c1 [ethacridine-lactate-monohydrate] (10 µM)
morphology score [1]: 0.0887 | SARS-CoV-2 infection rate [2]: 95.5% (inactive)

CN(C)/N=N/c1[nH]cnc1C(N)=O [dacarbazine] (10 µM)
morphology score [1]: 0.135 | SARS-CoV-2 infection rate [2]: 87% (inactive)

C[C@@H]1CC(=O)NN=C1c1ccc(NN=C(C#N)C#N)cc1 [levosimendan] (10 µM)
morphology score [1]: -0.109 | SARS-CoV-2 infection rate [2]: 117% (inactive)

CCOC(=O)C1=C(N)Oc2ccc(Br)cc2C1C(C#N)C(=O)OCC (centres undefined) (10 µM)
morphology score [1]: 0.0924 | SARS-CoV-2 infection rate [2]: 108% (inactive)

Fc1ccc(-c2cncc(CN3CCN(c4cccc5c4OCCO5)CC3)c2)cc1 [adoprazine] (10 µM)
morphology score [1]: 0.131 | SARS-CoV-2 infection rate [2]: 101% (inactive)

Cc1nn(C)c2c1C(c1ccc(C(F)(F)F)cc1)C(C#N)=C(N)O2 (centres undefined) (10 µM)
morphology score [1]: 0.0472 | SARS-CoV-2 infection rate [2]: 98% (inactive)

CNC(=O)Oc1cccc2ccccc12 [carbaril] (10 µM)
morphology score [1]: 0.025 | SARS-CoV-2 infection rate [2]: 101% (inactive)

COc1ccc(-c2oc3cc(OC)ccc3c2C(=O)c2ccc(C#N)cc2)cc1 (10 µM)
morphology score [1]: 0.111 | SARS-CoV-2 infection rate [2]: 97% (inactive)

CC[C@H](CC[C@@H](C)[C@H]1CC[C@H]2[C@@H]3CC=C4C[C@@H](O)CC[C@]4(C)[C@H]3CC[C@]12C)C(C)C [beta-Sitosterol] (10 µM)
morphology score [1]: 0.119 | SARS-CoV-2 infection rate [2]: 99% (inactive)

N[C@@H](Cn1ccc(=O)n(Cc2ccccc2C(=O)O)c1=O)C(=O)O (10 µM)
morphology score [1]: 0.28 | SARS-CoV-2 infection rate [2]: 79% (inactive)

c1ccc2sc(N3CCN(Cc4ccc5c(c4)OCO5)CC3)nc2c1 [2-[1-(4-piperonyl)piperazinyl]benzothiazole] (10 µM)
morphology score [1]: 0.00324 | SARS-CoV-2 infection rate [2]: 102% (inactive)

Cc1nc(NC(=O)N2CCC[C@H]2C(N)=O)sc1-c1ccnc(C(C)(C)C(F)(F)F)c1 [alpelisib] (10 µM)
morphology score [1]: 0.0577 | SARS-CoV-2 infection rate [2]: 113% (inactive)

CC(C)C[C@H](NC(=O)N1CCCCCC1)C(=O)N[C@H](Cc1cn(C)c2ccccc12)C(=O)N[C@H](Cc1ccccn1)C(=O)O (10 µM)
morphology score [1]: 0.257 | SARS-CoV-2 infection rate [2]: 100% (inactive)

CCCCN(CCCC)CCCOC(=O)c1ccc(N)cc1 [butacaine] (10 µM)
morphology score [1]: 0.206 | SARS-CoV-2 infection rate [2]: 100% (inactive)

O[C@@H](COc1cccc2ncccc12)CN1CCN([C@@H]2c3ccccc3[C@@H]3[C@H](c4ccccc42)C3(F)F)CC1 [zosuquidar] (0.833333 µM)
morphology score [1]: 0.0321 | SARS-CoV-2 infection rate [2]: 108% (inactive)

CCOC(=O)c1ncn2c1CN(C)C(=O)c1cc(F)ccc1-2 [flumazenil] (10 µM)
morphology score [1]: 0.0898 | SARS-CoV-2 infection rate [2]: 88.5% (inactive)
